RmlCD inh mix – RmlC and RmlD coupled enzyme inhibitors, primary screen, biochemical, 384-well, compound mixtures, retest; inhibition, % at 5.5 µM; AID 1532, 2009; RmlC/RmlD coupled enzyme inhibition, 384-well mixture HTS; actives 0.39% (n = 110,000); in the data active = inhibition above about 30%, passing the limit was not always enough
YopH PTP inh – YopH tyrosine phosphatase inhibitors, primary screen, biochemical, fluorescence Ex485/Em525. inhibition, % (concentration not given with the values). actives 0.16% (n = 140,000). YopH tyrosine phosphatase [Yersinia enterocolitica]; in the data active = inhibition above about 50%
Of the large screens only hits and unclear results are named; the others gave an inactive call. The list is not random: actives were taken first. Their share in the collection is about 0.44%.

CCOc1ccc(C(=S)N2CCOCC2)cc1OC	YopH PTP inh 50.5
Cc1cccc(-n2c(C)cc(/C=N/n3cnnc3)c2C)c1	none
Cc1ccc(Sc2nc([N+](=O)[O-])nn2C)cc1	none (no result: RmlCD inh mix)
CN1CCN(C(=S)SCC(=O)Nc2nc(-c3ccccc3)c(-c3ccccc3)o2)CC1	none (no result: RmlCD inh mix)
CCOC(=O)N1CCC(NC(=O)c2cnn3c(C(F)(F)F)cc(-c4cccc(OC)c4)nc23)CC1	RmlCD inh mix 121 (no result: YopH PTP inh)
COC(=O)C1=C(C(=O)OC)[C@@H]2N(C)c3ccccc3[C@@]23C[C@@H](CO)N=C3N1	none (no result: YopH PTP inh)
O=C(NC(C(=O)O)c1ccccc1)c1ccc(S(=O)(=O)N2CCOCC2)cc1 (stereo not given)	YopH PTP inh 50
COc1ccc2oc(=O)cc(C)c2c1	none (no result: RmlCD inh mix)
CC1=NN(/C(=N\c2nnc(C)s2)Nc2ccc(C(C)(C)C)cc2)[C@H](c2ccc(C)cc2)S1	none
Cc1ccc(/C=C/C(=O)Nc2sc3c(c2C#N)CCCC3)o1	none (no result: RmlCD inh mix)
O=C1C=Cc2ccccc2C1=O	YopH PTP inh 63
COc1ccc(CC(=O)Nc2cccc(S(=O)(=O)N3CCCCCC3)c2)cc1OC	none (no result: RmlCD inh mix)
O=C(CCc1ccc(S(=O)(=O)N2CCOCC2)cc1)Nc1nc(COc2ccccc2)cs1	none (no result: RmlCD inh mix)
CCC(C)n1c(NC(=O)c2ccccc2)c(C#N)c2nc3ccccc3nc21 (stereo not given)	none
O=C(c1ccco1)[C@@H]1[C@@H]2C(=O)N(c3ccccc3)C(=O)[C@@H]2C2c3ccccc3C=CN21 (stereo not given in full)	YopH PTP inh 82
Cc1ccnc(SCC(=O)Nc2sc3c(c2C#N)CCC(C(C)(C)C)C3)n1 (stereo not given)	none
CCCC(=O)Nc1cc(-c2cn3cccnc3n2)ccc1OC	none
CCCCc1cc(=O)oc2c(CN3CCCC3)c(O)ccc12	RmlCD inh mix inconclusive
FC(F)Oc1ccc(NC(=S)NCc2ccccc2)cc1	none (no result: RmlCD inh mix)
[O-]/[N+](=C\c1ccc(OC(F)F)cc1)c1ccccc1	YopH PTP inh 55
c1ccc(-c2csc3ncnc(NCCCN4CCOCC4)c23)cc1	YopH PTP inh 51
Cc1ccc(N2C(=O)[C@@H]3[C@H](C2=O)C2c4ccccc4C=CN2[C@@H]3C(=O)c2ccco2)c(C)c1 (stereo not given in full)	YopH PTP inh 95
O=C1CN(C(=O)COC(=O)c2ccccc2NC(=O)c2ccco2)c2ccccc2N1	none
O=C(c1ccccc1)c1ccncc1	none
Cc1ccc(NC(=O)c2ccc([N+](=O)[O-])cc2Cl)nc1	none (no result: RmlCD inh mix)
NC(=O)c1cccnc1Nc1ccccc1Cl	none (no result: RmlCD inh mix)
N#Cc1c(N2CCCC2)nc(N)c2c(N)nc(N3CCCC3)cc12	YopH PTP inh 101
Cc1cc(C)nc(SCC(=O)Nc2sc3c(c2C#N)CCC(C)C3)n1 (stereo not given)	YopH PTP inh 93
O=C(COCC(=O)N/N=C/c1ccc(F)cc1)N/N=C/c1ccc(F)cc1	none (no result: RmlCD inh mix)
O=C(CSc1ncn[nH]1)c1ccc2c(c1)OCCO2	none
CCOc1ccc(OCCCCOc2ccccc2C(C)=O)cc1	none (no result: RmlCD inh mix)
COc1cccc(-n2nc(C(=O)N3CC(C)CC(C)C3)c3ccccc3c2=O)c1 (stereo not given)	none
COc1ccc(NCc2ccc([N+](=O)[O-])s2)c(OC)c1	YopH PTP inh 76.3 (no result: RmlCD inh mix)
COc1ccc(N2C(=O)[C@@H]3[C@H](C2=O)[C@H]2c4ccccc4C=CN2[C@@H]3C(=O)Nc2ccccc2)cc1	none
Fc1ccc(/C=N/Nc2ccccn2)cc1	none (no result: RmlCD inh mix)
O=C1C2=C(c3ccccc31)[N+](=O)[C@@H]1CCCC[C@@H]1N2[O-]	YopH PTP inh 59
Cc1nc2sc(C(c3ccc(F)cc3)N3CCOCC3)c(O)n2n1 (stereo not given)	none
N#Cc1cc2c(=O)n3ccccc3nc2n(CCCN2CCOCC2)c1=O	RmlCD inh mix 79
O=C(O)CCN1C(=O)c2ccccc2C1=O	none
CCCCn1c(NC(=O)c2ccccc2)c(C#N)c2nc3ccccc3nc21	YopH PTP inh 60 (no result: RmlCD inh mix)
COc1ccc(C2C=C(c3ccccc3)Nc3nnnn32)cc1 (stereo not given)	none
O=C(NCCN1CCOCC1)c1cc2c(=O)n3ccccc3nc2n1Cc1ccccc1	RmlCD inh mix 86
Cn1c(SCC(=O)n2c3c(c4ccccc42)CCCC3)nnc1-c1ccccc1	none
CC1(C)CC(=O)C(C(C2=C(O)CC(C)(C)CC2=O)c2cccc(O)c2)C(=O)C1 (stereo not given)	none
O=C(NCCN1CCOCC1)c1ccncc1	none
O=C1Cc2ccccc2C(=O)N1CCc1ccccc1	YopH PTP inh 100.4
CC(C)(C)NC(=O)CSc1nc2ccc(NC(=O)CSc3nnc(N)s3)cc2s1	none (no result: RmlCD inh mix)
CC(C)(C)C(=O)NCCCc1nc2ccccc2n1CCCOc1ccc(Cl)cc1	none
O=C(NCc1ccccc1)C1CCCN1S(=O)(=O)c1cccc2cccnc12 (stereo not given)	YopH PTP inh 80
CN1CCc2c(sc3c2C(=O)NC(c2cccc(OC(=O)c4cccs4)c2)N3)C1 (stereo not given)	YopH PTP inh 72 (no result: RmlCD inh mix)
Nc1ccc2c(c1)C(=O)C(=O)c1ccccc1-2	YopH PTP inh 101
Cc1ccc(NCN2C(=O)C3CC=C(Cl)CC3C2=O)cc1 (stereo not given)	none
COc1ccc(OC)c(NC(=O)COC(=O)CCCN2C(=O)c3ccccc3C2=O)c1	none (no result: RmlCD inh mix)
CCN1C(=O)N(c2cccc3ccccc23)C(C)=CC1(C)C	none
OCCSc1nc2ccccc2n1CCOc1ccccc1	none
CCC(C(=O)OCC(=O)Nc1ccc(SC(F)F)cc1)c1ccccc1 (stereo not given)	none (no result: RmlCD inh mix)
O=C(c1ccc2nc3ccccc3c(=O)n2c1)N1CCN(Cc2ccc3c(c2)OCO3)CC1	RmlCD inh mix 31
CC1(C)CC(=O)C2=C(C1)N(c1cccc(O)c1)C1=C(C2)C(=O)CC(C)(C)C1	RmlCD inh mix 39
O=C(O)CN1C(=O)SC(Nc2ccccc2C(=O)O)C1=O (stereo not given)	none
COc1ccc(C2=Nc3cccc4cccc(c34)N2)cc1	none (no result: RmlCD inh mix)
Cc1ccc2c(Cl)c(C(=O)Nc3cccnc3)sc2c1	none (no result: RmlCD inh mix)
Cc1ccccc1Oc1nc2c(C)cccn2c(=O)c1/C=C(\C#N)C(=O)Nc1c(C)n(C)n(-c2ccccc2)c1=O	none (no result: RmlCD inh mix)
CC(=O)N1C(O)CC(C)N1c1ccccc1 (stereo not given)	none (no result: RmlCD inh mix)
S=c1[nH]nc(-c2ccccc2)n1/N=C/C=C/c1ccco1	YopH PTP inh 50.8 (no result: RmlCD inh mix)
CC(=O)Nc1cccc(NC(C)=C(C#N)C#N)c1	none (no result: RmlCD inh mix)
COc1cc(-c2nc3cnccn3c2Nc2ccc(C)cc2)ccc1O	none
CC(=O)/C=C1/SC(CC(=O)O)C(=O)N1c1ccccc1 (stereo not given)	none
CN(C(=O)Nc1ccccc1)C1CCS(=O)(=O)C1 (stereo not given)	none
CC1(C)COC(/C=C/c2ccc([N+](=O)[O-])cc2)=N1	YopH PTP inh 52 (no result: RmlCD inh mix)
O=C1NC2(CCCC2)N=C1c1ccc(Cl)cc1	none
COC1=C(c2ccccc2)C(=O)c2ccccc2C1=O	none (no result: RmlCD inh mix)
Cc1ccc(N2C(=O)[C@@H]3[C@H](C2=O)C2c4ccccc4C=CN2[C@@H]3C(=O)c2ccco2)cc1 (stereo not given in full)	YopH PTP inh 92
CN(C)CCCN(Cc1ccccc1)C(=S)Nc1ccc(OC(F)F)cc1	none (no result: RmlCD inh mix)
COc1ccc2c(c1)CCc1cc(C(=O)N3CCN(c4ccc(N5CCOCC5)nn4)CC3)sc1-2	YopH PTP inh 76.3 (no result: RmlCD inh mix)
CCn1nnnc1-c1ccc(OC)c(S(=O)(=O)Nc2ccc(C(=O)OC)cc2)c1	none
O=c1cc(CN2CCN(c3ccccc3F)CC2)c2cc(O)c(-c3ccccc3)cc2o1	YopH PTP inh 61 (no result: RmlCD inh mix)
